Results as given in PubChem BioAssay (NCI).
Values joined by “and” are separate entries in the source; they are usually repeats but may differ in a detail not shown here. Identical values can stand only once. Compounds without any hit were thinned out: in the full panel of roughly 79,000, 15% have a hit. Active and inactive are the calls of the source. No stated cut-off is given here; in the data, active means growth inhibition above about 70%; inactive means the rest.

Key:
[1] = NCI Yeast Anticancer Drug Screen. Data for the rad50 strain (AID 155);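 further: 0% = growth of vehicle-only cultures of the same strain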; settings: S. cerevisiae rad50 strain growth inhibition, active compounds read high
How it was run: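 Yeast carrying a defined DNA repair defect were exposed to test compounds, and growth was compared with vehicle-treated controls to give percent inhibition.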

[2] = NCI Yeast Anticancer Drug Screen. Data for the mec2-1 strain (AID 157); settings: S. cerevisiae mec2-1 strain, active compounds read high
How it was run: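 Test agents were screened against the mec2-1 yeast strain, with defined DNA repair or cell cycle alteration. Growth was scored as inhibition against vehicle-only controls.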

[3] = NCI Yeast Anticancer Drug Screen. Data for the sgs1 mgt1 strain (AID 161);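 further: 0% = growth of cultures given vehicle only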; settings: S. cerevisiae sgs1 mgt1 strain, active compounds read high
How it was run: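 Genetically altered yeast, compound exposure, growth inhibition relative to vehicle.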

[4] = NCI Yeast Anticancer Drug Screen. Data for the cln2 rad14 strain (AID 165);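 further: 0% = growth equal to vehicle treated cultures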; settings: S. cerevisiae cln2 rad14 strain, active compounds read high
How it was run: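 Growth of compound-exposed yeast (cln2 rad14 genotype) measured and expressed as inhibition relative to vehicle.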

[5] = NCI Yeast Anticancer Drug Screen. Data for the bub3 strain (AID 167); settings: S. cerevisiae bub3 mutant strain, active compounds read high
How it was run: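 Compounds were applied to a genetically altered yeast strain carrying a cell-cycle control defect. Growth inhibition was scored against vehicle-treated controls.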

[6] = NCI Yeast Anticancer Drug Screen. Data for the mlh1 rad18 strain (AID 175); settings: S. cerevisiae mlh1 rad18 strain growth inhibition, active compounds read high
How it was run: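 In this whole-cell yeast screen, a strain with altered DNA damage repair is challenged with compound, and its growth is measured against matched vehicle-treated controls.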

[7] = NCI Yeast Anticancer Drug Screen. Data for the rad50EPP+ strain (AID 151);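 further: 0% = growth of vehicle-treated control cultures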; settings: S. cerevisiae rad50 mutant strain, active compounds read high
How it was run: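 One strain with a rad50 alteration (rad50EPP+) was compound-treated, its growth then compared to that of vehicle controls.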

[8] = NCI Yeast Anticancer Drug Screen. Data for the mgt1 strain (AID 153); settings: S. cerevisiae mgt1 mutant growth inhibition, active compounds read high
How it was run: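 After exposure of the mgt1 yeast mutant to compound, growth was measured and reported as inhibition compared with vehicle controls.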

[9] = NCI Yeast Anticancer Drug Screen. Data for the rad14 strain (AID 159);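 further: 0% = growth of vehicle-treated control cultures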; settings: S. cerevisiae rad14 strain growth inhibition, active compounds read high
How it was run: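 Yeast cells carrying a defined DNA-repair defect were exposed to compounds, and growth inhibition was calculated relative to vehicle-treated control cultures.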

[10] = at 5.0 µM (retest, dose inferred, filed as 0.5)
[11] = at 50.0 µM (retest, dose inferred, filed as 5.0)

Measured: growth inhibition

Cc1cn(CC2C=CC(CS[As](C)C)O2)c(=O)[nH]c1=O (stereo not drawn)
inactive: [1]; [10] 7% | [1]; at 50.0 µM 69.7% | [2]; [10] 1% | [3]; [10] 4% | [4]; [10] 0% | [5]; [10] 0% | [5]; [11] 45% | [5]; at 50.0 µM 53%
active: [1]; [11] 75% | [2]; [11] 83% | [2]; at 50.0 µM 92.2% | [3]; [11] 98% | [3]; at 50.0 µM 94.8% | [4]; [11] 95% | [4]; at 50.0 µM 72%

O=c1ssc(Cl)c1Cl
active: [1]; [10] 97% | [1]; [11] 98% | [1]; at 50.0 µM 86.5% | [2]; [10] 96% | [2]; [11] 100% | [2]; at 50.0 µM 89.2% | [3]; [10] 100% | [3]; [11] 100% | [3]; at 50.0 µM 89.7% | [4]; [10] 93% | [4]; [11] 98% | [4]; at 50.0 µM 89.1% | [5]; [10] 99% | [5]; [11] 100% | [5]; at 50.0 µM 87.6% | [6]; [10] 97% | [6]; [11] 98%

CCCCCCCCCCCCCCCCCC[N+](C)(C)C
active: [1]; [10] 98% | [1]; [11] 96% | [1]; at 50.0 µM 88.5% | [2]; [10] 99% | [2]; [11] 97% | [2]; at 50.0 µM 91.4% | [3]; [10] 99% | [3]; [11] 95% | [3]; at 50.0 µM 89.8% | [4]; [10] 99% | [4]; [11] 95% | [4]; at 50.0 µM 89.9% | [5]; [10] 99% | [5]; [11] 96% | [5]; at 50.0 µM 87%

c1ccc2c(NCCCCCCNc3c4ccccc4nc4ccccc34)c3ccccc3nc2c1
inactive: [1]; [10] 68% | [2]; [10] 43% | [3]; [10] 54% | [3]; at 50.0 µM 61.5% | [4]; [10] 20% | [4]; [11] 57% | [4]; at 50.0 µM 8.4% | [5]; [10] 56% | [6]; [10] 61%
active: [1]; [11] 89% | [1]; at 50.0 µM 75.4% | [2]; [11] 80% | [2]; at 50.0 µM 73.5% | [3]; [11] 83% | [5]; [11] 88% | [5]; at 50.0 µM 73.1% | [6]; [11] 83%

CCC[CH2][Pb]([Cl])([CH2]CCC)[CH2]CCC
active: [1]; [10] 99% | [1]; [11] 98% | [1]; at 50.0 µM 88% | [2]; [10] 100% | [2]; [11] 99% | [2]; at 50.0 µM 92% | [3]; [10] 100% | [3]; [11] 99% | [3]; at 50.0 µM 92.2% | [4]; [10] 98% | [4]; [11] 98% | [4]; at 50.0 µM 91.2% | [5]; [10] 100% | [5]; [11] 98% | [5]; at 50.0 µM 89.9% | [6]; [10] 99% | [6]; [11] 98%

CCCCCCCCCCCCNCCc1ccccc1
active: [1]; [10] 99% | [1]; [11] 99% | [1]; at 50.0 µM 98.2% | [2]; [10] 99% | [2]; [11] 98% | [2]; at 50.0 µM 98.8% | [3]; [10] 99% | [3]; [11] 98% | [3]; at 50.0 µM 98.9% | [4]; [10] 99% | [4]; [11] 98% | [4]; at 50.0 µM 98% | [5]; [10] 99% | [5]; [11] 98% | [5]; at 50.0 µM 98.2%

Cc1nc(Cl)c(CBr)c(Cl)n1
inactive: [1]; [10] 38% | [1]; at 50.0 µM 67.8% | [2]; [10] 44% | [3]; [10] 43% | [3]; at 50.0 µM 32.6% | [4]; [10] 40% | [4]; at 50.0 µM 33.8% | [5]; [10] 54% | [5]; at 50.0 µM 52.5% | [6]; [10] 50%
active: [1]; [11] 99% | [2]; [11] 100% | [2]; at 50.0 µM 70.2% | [3]; [11] 100% | [4]; [11] 100% | [5]; [11] 100% | [6]; [11] 99%

CC(=O)[O-].O=C([CH-]C(=O)c1ccccc1)c1ccccc1.O=C([CH-]C(=O)c1ccccc1)c1ccccc1.[Sm+3]
active: [1]; at 11.0 µM 79% | [1]; at 33.0 µM 96% | [1]; at 50.0 µM 90.8% | [1]; at 100.0 µM 98% | [2]; at 33.0 µM 97% | [2]; at 50.0 µM 93% | [2]; at 100.0 µM 98% | [3]; at 50.0 µM 92.8% | [5]; at 11.0 µM 84% | [5]; at 33.0 µM 97% | [5]; at 50.0 µM 90.8% | [5]; at 100.0 µM 98% | [6]; at 50.0 µM 90.2%
inactive: [1]; at 1.2 µM 9% | [1]; at 3.7 µM -5% | [1]; [10] 55% | [1]; [11] 55% | [2]; at 1.2 µM -2% | [2]; at 3.7 µM 5% | [2]; [10] 42% | [2]; at 11.0 µM 47% | [2]; [11] 42% | [3]; [10] 50% | [3]; [11] 50% | [5]; at 1.2 µM 16% | [5]; at 3.7 µM 19% | [5]; [10] 52% | [5]; [11] 52% | [6]; [10] 44% | [6]; [11] 44%

BrCC[N+]12CC[N+](CCBr)(CC1)C2
inactive: [7]; at 1.2 µM 9% | [7]; at 3.7 µM 14% | [7]; at 11.0 µM 12% | [8]; at 1.2 µM 12% | [8]; at 3.7 µM -2% | [8]; at 11.0 µM 42% | [1]; at 1.2 µM 14% | [1]; at 3.7 µM 20% | [1]; [10] 40% and 27% | [1]; at 11.0 µM 55% | [2]; at 1.2 µM -4% | [2]; at 3.7 µM 5% | [2]; [10] 43% and 1% | [2]; at 11.0 µM 29% | [9]; at 1.2 µM -13% | [9]; at 3.7 µM -16% | [9]; at 11.0 µM 56%
active: [7]; at 33.0 µM 81% | [7]; at 100.0 µM 92% | [8]; at 33.0 µM 88% | [8]; at 100.0 µM 96% | [1]; at 33.0 µM 87% | [1]; [11] 94% and 89% | [1]; at 50.0 µM 86.7% and 86.5% | [1]; at 100.0 µM 93% | [2]; at 33.0 µM 87% | [2]; [11] 98% and 94% | [2]; at 50.0 µM 92.2% and 89.9% | [2]; at 100.0 µM 95% | [9]; at 33.0 µM 93%
